Experimental findings from PubChem BioAssay (Tox21) are described below.

A number with no mark means an inactive call. Inconclusive results are not listed. Activity calls are given as the source filed them. Unless noted, calls follow the shape of the dose curve; as a rule, active = well fitted curve in the direction sought with a large enough effect in the repeat runs; inconclusive = weak or mixed curves; inactive = no such curve, though single readings can be large; an effect the other way counts as inactive or inconclusive.

Experiment [1] in a line: qHTS assay to identify small molecule agonists of H2AX (AID 1224845; active = well fitted activation curve with a large enough effect in the signal ratio in the repeat runs, not every such curve was filed as active; the % refers to the signal ratio; also: potency is read from the fitted curve at half-maximal effect). A digest of the protocol: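 Phospho-H2AX Ser139 measured by HTRF (ex 320 nm; em 665 and 620 nm) after 24 hr antibody incubation. Compounds, 15 concentrations, 0.76% DMSO, were applied to CHO-K1 cells for 3hr at 37C before lysis.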
A short description of experiment [2]: qHTS assay to identify small molecule agonists of H2AX - cell viability counter screen (AID 1224847; calls by dose curve; also: nearly all actives have a fitted effect of over 30% in size; also: potency is read from the fitted curve at half-maximal effect;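 as to activity change, negative = cytotoxicity: wild-type CHO-K1 cells; top concentration of the series differs between compounds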). A digest of the protocol: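 Counter-screen for viability: CellTiter-Glo ATP luminescence read after 3 h compound treatment (15-point titration, 0.76% DMSO final) of CHO-K1 cells at 37C, with 30 min room-temperature reagent incubation.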
For orientation: Quantitative high-throughput screening tests each substance at several concentrations.

Experiment [3] in a line: qHTS assay to identify small molecule antagonists of the estrogen related receptor (ERR) signaling pathway from Tox21 library (AID 1224848). Also: nearly all actives have a fitted effect of over 50% in size. Also: potency is read from the fitted curve at half-maximal effect. The gist of the method: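 Antagonist-mode screen of the Tox21 10K library in an NTP-provided ERR reporter cell line; 18 h compound exposure at 37 C, luminescence measured with ONE-Glo.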
Experiment [4] is described as follows: qHTS assay to identify small molecule agonists of the estrogen related receptor (ERR) signaling pathway from Tox21 library (AID 1224849; calls by dose curve; also: nearly all actives have a fitted effect of over 15% in size). As to conditions: ERR reporter cell line, ONE-Glo luciferase, 18 h. A digest of the protocol:
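ERR reporter cell line (NTP) seeded, rested 6 h at 37 C/5% CO2, then pinned with Tox21 compounds in DMSO. After 18 h at 37 C, ONE-Glo luciferase luminescence was read following 30 min at room temperature.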

Experiment [5] can be described thus: qHTS RealTime-Glo MT Cell Viability Assay in HepG2 cells - 24 hour (AID 1224867). Also: nearly all actives have a fitted effect of over 50% in size. Also: potency is read from the fitted curve at half-maximal effect. The gist of the method:
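Cells + NanoLuc/prosubstrate dispensed (600 cells/well) → 5 h at 37 C/5% CO2 → compounds in DMSO transferred → 40 h incubation at 37 C, luminescence read at 0, 8, 16, 24, 32, 40 h.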

The nature of experiment [6]: A CellTox Green Cytotoxicity Assay to monitor cytotoxicity in HEK293 cells - 0 hour (AID 1224869). Also: nearly all actives have a fitted effect of over 50% in size. Also: potency is read from the fitted curve at half-maximal effect. A digest of the protocol: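 HEK293 cells premixed with CellTox Green dye were seeded at 600 cells/well and left 5 h at 37 C/5% CO2 before pin transfer of 23 nL compound in DMSO. Fluorescence from dye bound to dead-cell DNA was read during 40 h treatment.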
Experiment [7] can be described thus: qHTS RealTime-Glo MT Cell Viability Assay in HepG2 cells - 40 hour (AID 1224870). Also: nearly all actives have a fitted effect of over 50% in size. Also: potency is read from the fitted curve at half-maximal effect. The gist of the method: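 Real-time viability: cells seeded at 600 per well together with NanoLuc and cell-permeant prosubstrate, compounds added after 5 h incubation. Luminescence tracked at 0, 8, 16, 24, 32 and 40 h of exposure.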
A short description of experiment [8]: qHTS assay to identify small molecule agonists of the hypoxia (HIF-1) signaling pathway (AID 1224846; active = well fitted activation curve with a large enough effect in the signal ratio in the repeat runs, not every such curve was filed as active; the % refers to the signal ratio). The gist of the method:
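HRE-bla ME-180 cells (beta-lactamase reporter under hypoxia response element) were plated at 2,000 cells/well in medium with 0.5% dialyzed FBS, rested 5 hrs, then given compounds in DMSO for 17 hrs at 37C, 5% CO2. Reporter induction was read with CCF4-AM FRET substrate.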

A short description of experiment [9]: qHTS RealTime-Glo MT Cell Viability Assay in HEK293 cells - 32 hour (AID 1224868). Also: nearly all actives have a fitted effect of over 50% in size. Also: potency is read from the fitted curve at half-maximal effect. As to activity change, negative = cytotoxic: top concentration of the series differs between compounds. A digest of the protocol:
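Tox21 10K qHTS, HEK293, 600 cells/well, RealTime-Glo reagent co-dispensed with cells; 5 h preincubation, compound by pintool, 37 C, luminescence at 0–40 h.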

Experiment [10] is described as follows: qHTS assay to identify small molecule agonists of the hypoxia (HIF-1) signaling pathway - cell viability counter screen (AID 1224844; calls by dose curve; also: nearly all actives have a fitted effect of over 50% in size). The gist of the method:
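HRE-bla ME-180 cells in medium with 0.5% dialyzed FBS were preincubated 5 hrs at 37C, exposed to compounds for 17 hrs, then viability was read as CellTiter-Glo luminescence after 30 min at room temperature, in the reporter wells.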
% is scaled to controls: 0 for no effect and ±100 for the full control effect.

In the case of `O=C(O)O`, the Potency in experiment [1] was 4.88 µM (active). For the same compound, the activity change, negative = cytotoxicity in experiment [2] was -9.67% [at 14 µM]; in experiment [5] it was 3.08% [at 6.97 µM]. Moreover, the activity, negative = inhibition in [3] was 10.7% [at 8.39 µM]. Further, the activity change, positive = activation in experiment [4] (at 8.39 µM (top of the series)) is 5.47%. In [6], the cytotoxicity was 2.74% [at 6.97 µM]. Also, in experiment [7], the activity change, negative = cytotoxic was 19% [at 6.97 µM].

For `Nc1cc(Cl)c(O)c(Cl)c1`, the Potency entry in experiment [8], in [3], in experiment [5], in experiment [6] and in experiment [7] was “inactive” in each case. In addition, the activity change, positive = activation in experiment [4] (at 92.4 µM (top of the series)) is -4.45%.

Take `CCCCC/C=C\C/C=C\CCCCCCCC(=O)O`: the Potency entry in experiment [1], in experiment [2], in [5], in experiment [9], in experiment [6] and in [7] was “inactive” in each case.

For the compound `CC[N+](CC)(CC)CCOc1ccc(/C=C/c2ccccc2)cc1`, the Potency result in [1], in [8] and in [6] was “inactive” each time. Also, the Potency in experiment [3] is 7.5 µM (active); in [7] it was 23.9 µM (active). Further, the activity change, positive = activation in [4] (at 42.5 µM (top of the series)) was -43%.

With `O=C1CCc2ccc(OCCCCN3CCN(c4cccc(Cl)c4Cl)CC3)cc2N1`, the Potency entry in [1] and in experiment [6] was “inactive” in each case. Besides, the values for the Potency in experiment [2], in experiment [3] and in experiment [9] were 55.2 µM (active), 11.9 µM (active) and 10.7 µM (active), respectively. The activity change, positive = activation in experiment [4] (at 42.5 µM (top of the series)) was -56%.

With `CCO[C@@H]1O[C@H](C(COCc2ccccc2)OCc2ccccc2)[C@H](OCc2ccccc2)[C@H]1O` (stereo partly specified), the Potency entry in experiment [1], in experiment [5], in [6] and in [7] was “inactive” throughout. Also, in experiment [3], the Potency is 29.8 µM (active). Further, the activity change, positive = activation in experiment [4] (at 42.5 µM (top of the series)) is -48%.

On to `Cc1cc(C)c(/C=C2\C(=O)Nc3ccccc32)[nH]1`, for which the Potency result in experiment [2], in experiment [3], in [5] and in experiment [7] was “inactive” in each case. For the same compound, the activity change, positive = activation in experiment [4] (at 42.5 µM (top of the series)) was 5.59%. For the same compound, the Potency in experiment [6] was 10.7 µM (active).

As to `CCCCC(CC)CN1CN(CC(CC)CCCC)CC(C)(N)C1` (stereo unspecified), the activity change, positive = activation in experiment [4] (at 42.5 µM (top of the series)) was -16.4%. In addition, the Potency is 16.9 µM (active) in [5], 8.49 µM (active) in experiment [9] and 21.3 µM (active) in experiment [7]. Further, in experiment [6], the Potency result was “inactive”.

Take `COc1c(C)c2c(c(O)c1C/C=C(\C)CCC(=O)OCCN1CCOCC1)C(=O)OC2`: the Potency result in [8], in experiment [2], in experiment [3], in experiment [5], in experiment [6] and in experiment [7] was “inactive” in each case. In [4] (at 42.5 µM (top of the series)), the activity change, positive = activation is -23.6%.

Take `C#C[C@]1(OC(C)=O)CC[C@H]2[C@@H]3CCC4=C/C(=N/O)CC[C@@H]4[C@H]3CC[C@@]21CC`: in [4] (at 42.5 µM (top of the series)), the activity change, positive = activation was -41.4%. Moreover, the Potency result in experiment [5], in [6] and in experiment [7] was “inactive” each time.

On to `COC(=O)C1=C(C)NC(C)=C(C(=O)OCCN2CCN(C(c3ccccc3)c3ccccc3)CC2)C1c1cccc([N+](=O)[O-])c1` (stereo unspecified), for which the Potency entry in [2] and in experiment [6] was “inactive” each time. Further, in [3], the Potency was 11.9 µM (active). Further, in experiment [4] (at 42.5 µM (top of the series)), the activity change, positive = activation is -44.8%.

In the case of `CC1(C)CCC[C@]2(C)[C@H]3CCO[C@]3(C)CC[C@@H]12`, the Potency entry in experiment [1], in experiment [2], in experiment [3], in experiment [5], in experiment [9] and in experiment [7] was “inactive” in each case. In addition, in experiment [4] (at 92.4 µM (top of the series)), the activity change, positive = activation is 5.7%.

Take `CCn1c2ccccc2c2cc([N+](=O)[O-])ccc21`: the Potency result in experiment [10], in experiment [5] and in [6] was “inactive” in each case.

`CC1(C)[C@@H](O)CC[C@]2(C)[C@H]3C(=O)C=C4[C@@H]5C[C@@](C)(C(=O)O)CC[C@]5(C)CC[C@@]4(C)[C@]3(C)CC[C@@H]12`: the Potency entry in experiment [1], in experiment [3], in experiment [5], in experiment [9], in [6] and in [7] was “inactive” each time. For the same compound, the activity change, positive = activation in [4] (at 92.4 µM (top of the series)) was 3.52%.

On to `CN1CCN2c3ccccc3Cc3ccccc3C2C1` (stereo unspecified), for which the Potency result in [1], in experiment [2], in experiment [3], in experiment [5], in [9] and in experiment [6] was “inactive” throughout. In addition, the Potency entry in experiment [7] is “inactive”. For the same compound, the activity change, positive = activation in experiment [4] (at 42.5 µM (top of the series)) is -10.4%.

With `Sc1nc2ccccc2s1`, the Potency result in experiment [1], in [8], in experiment [2], in experiment [3], in experiment [5] and in experiment [9] was “inactive” throughout. The Potency entry in [6] and in experiment [7] was “inactive” throughout. Moreover, in experiment [4] (at 92.4 µM (top of the series)), the activity change, positive = activation was 0.0626%.

On to `Cc1ccc(O)c(O)c1`, for which the Potency entry in [8], in experiment [3], in experiment [5] and in experiment [7] was “inactive” in each case.

Regarding `Cc1cc(=O)oc2cc(O)cc(O)c12`, the activity change, positive = activation in experiment [4] (at 92.4 µM (top of the series)) was -20.6%. In addition, the Potency result in experiment [5], in experiment [9], in [6] and in experiment [7] was “inactive” each time.
